Test results from ChEMBL document CHEMBL4513137, “CO-ADD screening of University of Manchester (UK) compounds”.
Measured potencies and affinities stand elsewhere.

Assays:
Staphylococcus aureus = details: Concentration 32 ug.mL-1; ASSAY_TEST Inhibition of Bacterial Growth; detection method Absorption (OD600); MEDIA CAMHB; plate type 384well; NBS; CORNING #3640; time 18 hr
Escherichia coli = details: Concentration 32 ug.mL-1; ASSAY_TEST Inhibition of Bacterial Growth; detection method Absorption (OD600); MEDIA CAMHB; plate type 384well; NBS; CORNING #3640; time 18 hr

O=[N+]([O-])c1ccc(-c2ccccc2N(Cc2ccccc2)c2ccccc2)cc1
Inhibition (Staphylococcus aureus): 20.79%
Inhibition (Escherichia coli): 4.24%

O=[N+]([O-])c1ccc(-c2ccccc2Nc2ccccc2Br)cc1
Inhibition (Staphylococcus aureus): 15.02%
Inhibition (Escherichia coli): -1.08%

O=[N+]([O-])c1ccc2c3ccccc3n(-c3ccccc3)c2c1
Inhibition (Staphylococcus aureus): 11.65%
Inhibition (Escherichia coli): -9.21%

Cc1cc([N+](=O)[O-])ccc1-c1ccccc1N(C)c1ccccc1
Inhibition (Staphylococcus aureus): -10.68%
Inhibition (Escherichia coli): 0.54%

O=[N+]([O-])c1ccc(-c2c(Nc3ccccc3)ccc3ccccc23)cc1
Inhibition (Staphylococcus aureus): 8.24%
Inhibition (Escherichia coli): -0.39%

COc1cc([N+](=O)[O-])ccc1-c1c(Nc2ccccc2)cccc1OC
Inhibition (Staphylococcus aureus): 27.31%
Inhibition (Escherichia coli): 7.58%

c1ccc(Nc2ccccc2-c2ncccn2)cc1
Inhibition (Staphylococcus aureus): 6.34%
Inhibition (Escherichia coli): 1.3%

Cc1cc(C)c(Nc2ccccc2-c2ccc([N+](=O)[O-])cc2)c(C)c1
Inhibition (Staphylococcus aureus): -5.17%
Inhibition (Escherichia coli): 1.23%

CC[C@@H](Nc1ccccc1-c1c(Cl)cc(Br)cc1Cl)c1ccccc1
Inhibition (Staphylococcus aureus): 29.88%
Inhibition (Escherichia coli): 4.43%

Cc1cccc(C)c1Nc1ccccc1-c1ccccc1[N+](=O)[O-]
Inhibition (Staphylococcus aureus): 57.09%
Inhibition (Escherichia coli): 4.01%

O=[N+]([O-])c1ccc(-c2cccc3c2[nH]c2ccccc23)cc1
Inhibition (Staphylococcus aureus): 21.52%
Inhibition (Escherichia coli): 3.84%

N#Cc1ccc(-c2ccccc2Nc2ccccc2)cc1
Inhibition (Staphylococcus aureus): 12.74%
Inhibition (Escherichia coli): -6.88%

O=[N+]([O-])c1cc(Cl)c(-c2ccccc2Nc2ccccc2)c(Cl)c1
Inhibition (Staphylococcus aureus): 19.61%
Inhibition (Escherichia coli): -7.56%

COc1cccc(Nc2ccccc2)c1-c1c(Cl)cc(Br)cc1Cl
Inhibition (Staphylococcus aureus): 19.63%
Inhibition (Escherichia coli): 4.62%

Cc1ccccc1Nc1ccccc1-c1ccc([N+](=O)[O-])cc1
Inhibition (Staphylococcus aureus): 21.4%
Inhibition (Escherichia coli): -4.33%

Clc1cc(Br)cc(Cl)c1-c1ccccc1Nc1ccccc1
Inhibition (Staphylococcus aureus): 22.27%
Inhibition (Escherichia coli): -3.79%

O=[N+]([O-])c1ccc(-c2c(Nc3ccccc3)cccc2-c2ccccc2)cc1
Inhibition (Staphylococcus aureus): 23.01%
Inhibition (Escherichia coli): -0.69%

O=[N+]([O-])c1ccc(-c2ccccc2Nc2ccccc2)cc1
Inhibition (Staphylococcus aureus): -5.74%
Inhibition (Escherichia coli): 3.34%

COc1cccc(Nc2ccccc2)c1-c1ccc([N+](=O)[O-])cc1
Inhibition (Staphylococcus aureus): 23.81%
Inhibition (Escherichia coli): 7.82%

O=[N+]([O-])c1ccc(-c2ccccc2Nc2ccccc2)cc1F
Inhibition (Staphylococcus aureus): 18.96%
Inhibition (Escherichia coli): 3.69%

O=[N+]([O-])c1ccc(-c2ccccc2Nc2ccccc2)cc1C(F)(F)F
Inhibition (Staphylococcus aureus): 23.3%
Inhibition (Escherichia coli): 4.01%

CN(c1ccccc1)c1ccccc1-c1ccc([N+](=O)[O-])cc1
Inhibition (Staphylococcus aureus): 9.33%
Inhibition (Escherichia coli): -0.45%

COc1cc([N+](=O)[O-])ccc1-c1ccccc1Nc1ccccc1
Inhibition (Staphylococcus aureus): 23.48%
Inhibition (Escherichia coli): -2.88%

COc1ccc(Nc2ccccc2-c2ccc([N+](=O)[O-])cc2)cc1
Inhibition (Staphylococcus aureus): 17.68%
Inhibition (Escherichia coli): -1.45%

O=[N+]([O-])c1ccc(-c2ccccc2Nc2ccccc2)c(Cl)c1
Inhibition (Staphylococcus aureus): 13.69%
Inhibition (Escherichia coli): -8.34%

CC(=O)c1ccc(-c2ccccc2Nc2ccccc2)cc1
Inhibition (Staphylococcus aureus): 12.03%
Inhibition (Escherichia coli): 6.5%

COc1cccc(N(C)c2cccc(OC)c2-c2ccc([N+](=O)[O-])cc2C)c1
Inhibition (Staphylococcus aureus): 23.07%
Inhibition (Escherichia coli): 1.91%
